Assay [1] is described as follows: small molecules captured by biotinylated probe aFSTL3 – biochemical, small-molecule microarray, fluorescence 635/667, stem cell growth factor project, primary screen (AID 1064).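 Note: measures binding of the biotinylated anti-FSTL3 antibody to printed compounds.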 The conditions noted are these: higher = more signal.
The nature of assay [2]: binders from COS7 lysate, DM2A8 probe, primary screen, torsin A project, cell lysate, small-molecule microarray, fluorescence 635/667 (AID 1065). The conditions noted are these: higher = more signal, COS7 lysate expressing mutant human TOR1A.
Assay [3] in a line: small molecules captured by biotinylated probe aFGF2 – biochemical, small-molecule microarray, fluorescence 635/667, stem cell growth factor project, primary screen (AID 1067).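 Note: measures binding of biotinylated aFGF2 protein to printed compounds on slides; z-score merges feature fluorescence and signal-to-noise across triplicate slides.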 The conditions noted are these: higher = more signal.
Assay [4] can be described thus: small molecules captured by biotinylated probe aFGF10 – biochemical, small-molecule microarray, fluorescence 635/667, stem cell growth factor project, primary screen (AID 1071).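 Note: score merges 667 nm spot intensity and signal to noise from triplicate slides.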 The conditions noted are these: higher = more signal.
For assay [5], the target named is Neurogenic locus notch homolog protein 2 (Homo sapiens) (UniProt Q04721). Nature of the assay: small molecules binding Notch2 protein – biochemical, small-molecule microarray, 635 nm fluorescence, stem cell growth factors, primary screen (AID 1073). The conditions noted are these: higher = more signal.
The target in assay [6] is Pro-neuregulin-1, membrane-bound isoform (Homo sapiens) (UniProt Q02297). Kind of assay: small molecules binding neuregulin-1 protein – biochemical, small-molecule microarray, fluorescence 635/667, psychiatric disease protein project, primary screen (AID 1075).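 Note: score combines 667 nm spot fluorescence with signal to noise.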 The conditions noted are these: NRG1 binding, 635 nm fluorescence, higher = more signal.
The subject of assay [7] is Neuregulin-1 EGF-like domain. Kind of assay: small molecules binding NRG1 EGF domain – biochemical, small-molecule microarray, 635 nm fluorescence, primary screen (AID 1081).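 Note: binding of the protein to compounds printed on small-molecule microarray slides.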 The conditions noted are these: higher = more signal.
Assay [8] in a line: FRG1 expression reporter modulators in myotubes – cell-based, C2C12 myotubes, firefly/Renilla luciferase, luminescence, FRG1 inhibition for FSHD, primary screen (AID 1084). The conditions noted are these: FRG1 promoter luciferase, higher = more signal, called active from +8 up or from −8 down.
A short description of assay [9]: small molecules captured by biotinylated probe aFST – biochemical, small-molecule microarray, fluorescence 635/667, stem cell growth factor project, primary screen (AID 1086).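 Note: score merges 667 nm fluorescence with signal-to-noise of each printed compound spot.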 The conditions noted are these: higher = more signal.
Assay [10] can be described thus: binders of probe aHhip on microarray, primary screen, stem cell growth factor project, biochemical, small-molecule microarray, fluorescence 635/667 (AID 1087).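 Note: score merges spot fluorescence at 667nm with spot signal to noise ratio.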 The conditions noted are these: higher = more signal.
In assay [11] the test system is PRMT1 (protein arginine N-methyltransferase 1). Kind of assay: small molecules binding arginine methyltransferase PRMT1 – biochemical, small-molecule microarray, 635 nm fluorescence, primary screen (AID 1088).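 Note: binding of Prmt1 protein to compounds spotted on small-molecule microarray slides.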 The conditions noted are these: higher = more signal.
Assay [12] can be described thus: growth effects on S. cerevisiae YJM789 – YJM789 clinical isolate, OD600, 24 h, basal, primary screen (AID 1089).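 Note: growth of clinical yeast isolate S. cerevisiae YJM 789 seeded 1000 cells per well; test concentration not given here.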 The conditions noted are these: higher = more signal, called active from +8 up or from −8 down.
The nature of assay [13]: S. pombe growth modifiers, basal conditions – strain 972, OD600, 24 h, no modulator, primary screen (AID 1090).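 Note: basal condition with compound alone and no growth modifier present; test concentration not given here.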 The conditions noted are these: S. pombe 972 growth, higher = more signal, called active from +8 up or from −8 down.
The nature of assay [14]: budding yeast growth modifiers under rapamycin – strain BY4716, OD600, 96 h, primary screen (AID 1091). Note: test concentration not given here. The conditions noted are these: S. cerevisiae BY4716 + rapamycin, higher = more signal, called active from +8 up or from −8 down.
Assay [15] has as its target Torsin-1A-interacting protein 2 (Homo sapiens) (UniProt Q8NFQ8). Kind of assay: small molecules binding lysate-expressed LULL1 – cell lysate, human LULL1 lysate, 635/667 nm fluorescence, primary screen (AID 1092).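 Note: probe is lysate of COS7 cells overexpressing human LULL1; score merges per-feature 667 nm fluorescence with signal-to-noise.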 The conditions noted are these: small-molecule microarray, hLULL1 lysate binding, 635 nm fluorescence; higher = more signal.
A short description of assay [16]: optical density change of DRC41 E. coli – strain DRC41, OD650, 24 h, E. coli filamentation project, primary screen (AID 1093).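 Note: MC1000 strain lacking acrAB efflux and sulA so SOS filamentation is blocked; test concentration not given here.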 The conditions noted are these: E. coli DRC41 growth, higher = more signal, called active from +8 up or from −8 down.
A short description of assay [17]: probe aLefty2 binding to arrayed compounds – biochemical, biotinylated probe, 635/667 nm fluorescence, primary screen (AID 1094).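 Note: score merges spot fluorescence near 667 nm with spot signal-to-noise ratio.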 The conditions noted are these: small-molecule microarray, higher = more signal.
The subject of assay [18] is Noggin (protein binding on small-molecule microarray). Nature of the assay: small molecules binding Noggin protein – biochemical, 635/667 nm fluorescence, primary screen (AID 1095).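 Note: score merges 667 nm feature fluorescence with signal to noise over triplicate slides.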 The conditions noted are these: 635 nm fluorescence, higher = more signal.
Assay [19] addresses Neurogenic locus notch homolog protein 3 (Homo sapiens) (UniProt Q9UM47). Kind of assay: small molecules binding NOTCH3 protein – biochemical, 635/667 nm fluorescence, primary screen (AID 1096). The conditions noted are these: small-molecule microarray, 635 nm fluorescence, higher = more signal.
Assay [20] can be described thus: probe aEGFR binding to arrayed compounds – biochemical, biotinylated probe, 635/667 nm fluorescence, primary screen (AID 1097).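 Note: probe is a biotinylated anti-EGFR antibody binding compounds printed on slides; score combines fluorescence near 667 nm and signal to noise of each spot.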 The conditions noted are these: small-molecule microarray, higher = more signal.

Active and inactive are the calls of the source.

Our source for the composite z-score and z-score values is PubChem BioAssay.

Torsin-1A-interacting protein 2 (Homo sapiens), sequence (Q8NFQ8 whole entry, looked up): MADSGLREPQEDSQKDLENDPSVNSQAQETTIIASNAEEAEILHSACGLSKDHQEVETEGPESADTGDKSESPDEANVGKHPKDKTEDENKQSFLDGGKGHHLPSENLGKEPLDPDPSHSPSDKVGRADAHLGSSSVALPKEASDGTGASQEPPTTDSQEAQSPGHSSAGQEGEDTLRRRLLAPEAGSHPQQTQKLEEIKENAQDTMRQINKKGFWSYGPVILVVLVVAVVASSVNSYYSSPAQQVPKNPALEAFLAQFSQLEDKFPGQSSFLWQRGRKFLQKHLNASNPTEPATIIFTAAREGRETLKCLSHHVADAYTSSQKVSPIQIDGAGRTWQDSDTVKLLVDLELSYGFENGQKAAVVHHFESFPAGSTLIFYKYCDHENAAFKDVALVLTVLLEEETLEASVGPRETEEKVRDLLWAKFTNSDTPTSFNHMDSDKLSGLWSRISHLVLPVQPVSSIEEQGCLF
Neurogenic locus notch homolog protein 3 (Homo sapiens), sequence (Q9UM47 whole entry, looked up): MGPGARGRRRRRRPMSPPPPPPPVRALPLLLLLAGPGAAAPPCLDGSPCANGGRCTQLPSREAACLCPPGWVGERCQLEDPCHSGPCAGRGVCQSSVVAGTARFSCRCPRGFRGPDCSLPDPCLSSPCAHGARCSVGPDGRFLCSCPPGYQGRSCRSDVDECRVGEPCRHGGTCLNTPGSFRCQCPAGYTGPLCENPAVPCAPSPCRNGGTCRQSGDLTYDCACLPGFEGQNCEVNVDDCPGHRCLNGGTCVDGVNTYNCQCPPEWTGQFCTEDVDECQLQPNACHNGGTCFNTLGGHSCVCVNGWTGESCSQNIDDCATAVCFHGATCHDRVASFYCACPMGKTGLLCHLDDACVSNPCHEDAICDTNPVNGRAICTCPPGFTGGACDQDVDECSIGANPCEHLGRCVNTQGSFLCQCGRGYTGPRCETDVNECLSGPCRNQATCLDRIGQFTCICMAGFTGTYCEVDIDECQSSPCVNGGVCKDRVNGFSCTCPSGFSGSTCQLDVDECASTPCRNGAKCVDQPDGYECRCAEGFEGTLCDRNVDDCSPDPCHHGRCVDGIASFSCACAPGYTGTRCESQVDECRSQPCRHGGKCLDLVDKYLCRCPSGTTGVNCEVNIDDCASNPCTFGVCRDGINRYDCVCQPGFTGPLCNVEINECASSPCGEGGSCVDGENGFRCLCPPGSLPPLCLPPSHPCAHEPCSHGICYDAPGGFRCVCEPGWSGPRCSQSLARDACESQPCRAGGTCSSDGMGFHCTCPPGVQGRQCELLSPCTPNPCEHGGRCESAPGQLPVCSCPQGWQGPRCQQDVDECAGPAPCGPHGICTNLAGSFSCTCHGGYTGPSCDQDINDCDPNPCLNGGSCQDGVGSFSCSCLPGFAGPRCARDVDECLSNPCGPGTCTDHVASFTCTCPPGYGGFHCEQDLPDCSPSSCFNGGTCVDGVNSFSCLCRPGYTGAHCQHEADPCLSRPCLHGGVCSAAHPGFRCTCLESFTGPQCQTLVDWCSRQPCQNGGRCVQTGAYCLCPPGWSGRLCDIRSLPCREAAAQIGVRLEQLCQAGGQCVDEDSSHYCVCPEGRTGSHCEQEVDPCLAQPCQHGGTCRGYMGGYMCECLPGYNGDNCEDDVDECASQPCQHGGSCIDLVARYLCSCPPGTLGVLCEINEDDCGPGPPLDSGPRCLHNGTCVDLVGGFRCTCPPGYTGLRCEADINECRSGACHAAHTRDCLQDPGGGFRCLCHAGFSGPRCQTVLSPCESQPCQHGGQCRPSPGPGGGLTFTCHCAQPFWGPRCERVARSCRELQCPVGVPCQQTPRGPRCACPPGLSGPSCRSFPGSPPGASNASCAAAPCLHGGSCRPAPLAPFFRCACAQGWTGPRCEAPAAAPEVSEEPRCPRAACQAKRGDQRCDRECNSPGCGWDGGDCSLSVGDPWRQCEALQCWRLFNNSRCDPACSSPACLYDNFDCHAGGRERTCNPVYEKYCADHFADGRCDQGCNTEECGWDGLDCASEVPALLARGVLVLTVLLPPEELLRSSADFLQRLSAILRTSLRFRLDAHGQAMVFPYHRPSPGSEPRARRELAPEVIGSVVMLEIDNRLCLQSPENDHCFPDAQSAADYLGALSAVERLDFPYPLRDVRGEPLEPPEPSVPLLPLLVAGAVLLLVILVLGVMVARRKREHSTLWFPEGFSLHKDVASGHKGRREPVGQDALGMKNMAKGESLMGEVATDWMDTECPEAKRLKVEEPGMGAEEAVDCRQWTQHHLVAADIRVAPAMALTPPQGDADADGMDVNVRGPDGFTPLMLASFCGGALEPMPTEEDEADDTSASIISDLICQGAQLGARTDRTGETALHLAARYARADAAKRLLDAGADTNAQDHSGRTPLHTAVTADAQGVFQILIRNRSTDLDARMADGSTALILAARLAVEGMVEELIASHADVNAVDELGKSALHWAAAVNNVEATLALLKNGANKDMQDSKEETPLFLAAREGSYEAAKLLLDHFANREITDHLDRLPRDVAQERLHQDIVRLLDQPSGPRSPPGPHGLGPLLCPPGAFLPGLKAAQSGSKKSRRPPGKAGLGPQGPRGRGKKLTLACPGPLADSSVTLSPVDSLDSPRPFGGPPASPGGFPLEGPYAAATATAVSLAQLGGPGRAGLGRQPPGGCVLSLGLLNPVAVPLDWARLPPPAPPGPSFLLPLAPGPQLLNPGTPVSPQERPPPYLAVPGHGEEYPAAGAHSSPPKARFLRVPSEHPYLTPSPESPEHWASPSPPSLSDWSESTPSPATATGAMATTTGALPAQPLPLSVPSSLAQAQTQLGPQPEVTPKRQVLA
Pro-neuregulin-1, membrane-bound isoform (Homo sapiens), sequence (Q02297 whole entry, looked up, the tested form may be a part, canonical isoform): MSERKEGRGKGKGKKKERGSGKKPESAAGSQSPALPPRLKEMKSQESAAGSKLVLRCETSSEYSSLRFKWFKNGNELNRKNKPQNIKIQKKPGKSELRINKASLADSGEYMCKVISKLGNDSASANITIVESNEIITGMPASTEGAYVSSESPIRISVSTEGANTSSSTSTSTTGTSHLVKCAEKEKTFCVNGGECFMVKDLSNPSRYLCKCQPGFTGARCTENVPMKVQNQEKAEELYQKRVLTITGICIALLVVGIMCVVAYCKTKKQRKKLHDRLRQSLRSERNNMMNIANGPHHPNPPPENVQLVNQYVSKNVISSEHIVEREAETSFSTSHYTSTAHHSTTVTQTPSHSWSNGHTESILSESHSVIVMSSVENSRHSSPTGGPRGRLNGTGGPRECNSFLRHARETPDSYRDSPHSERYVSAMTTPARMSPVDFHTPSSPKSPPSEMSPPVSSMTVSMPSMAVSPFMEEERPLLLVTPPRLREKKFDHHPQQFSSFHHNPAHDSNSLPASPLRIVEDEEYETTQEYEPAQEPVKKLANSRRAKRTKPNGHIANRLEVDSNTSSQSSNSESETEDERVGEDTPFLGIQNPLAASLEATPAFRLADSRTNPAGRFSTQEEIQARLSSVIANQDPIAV

On to `CC(C)C[C@@H]1NC(=O)[C@@H]2C[C@H](C(=O)NCCCCCN)[C@H](c3ccc(O)cc3)N2C1=O`, for which the composite z-score was 0.347 in assay [1]; 0.174 in assay [2]; -0.0909 in assay [3]; 0.335 in [4]; 0.727 in assay [5]; 1.26 in [6]. Also, the composite z-score in assay [7] was 1.3; in assay [9] it was 0.371; in [10], 0.0854; in assay [11], 1.57; in [15] it was 2.57; in [17], -0.109. Moreover, the composite z-score is 1.47 in [18], 0.894 in [19] and -0.0078 in [20]. The z-score was -0.375 (inactive) in assay [8]; 0.563 (inactive) in assay [12]; 0.32 (inactive) in assay [13]; 0.965 (inactive) in assay [14]; -0.687 (inactive) in assay [16].

As to `COCCOC(=O)N1C(=O)[C@@]2(c3cc(C#CC4=CCCCC4)ccc31)[C@H](c1ccc(OCCO)cc1)N1[C@H](c3ccccc3)[C@H](c3ccccc3)OC(=O)[C@H]1[C@@H]2C(=O)NC[C@H](O)c1ccccc1`, the composite z-score in [1] is 0.82; in assay [2], 0.366; in [3] it was -0.0032; in [4] it was 0.246; in [5], 1.24; in [6], -0.118. Further, the composite z-score came to 1.15 in assay [7]; 1.44 in [9]; 0.187 in assay [10]; 1.54 in assay [11]; 2.6 in assay [15]; 0.789 in [17]. The values for the composite z-score in assay [18], in assay [19] and in assay [20] were 1.11, 1.07 and 0.108, respectively. For the same molecule, the z-score in [8] is 0.745 (inactive); in assay [12], 2.04 (inactive); in assay [13], 0.798 (inactive); in assay [14], 5.7 (inactive); in assay [16], 0.546 (inactive).

With `COC(=O)Cn1c(C(=O)N(C)C)cc2c1C[C@H]1CN(C(=O)c3ccccc3)[C@@](Cc3ccc(F)cc3)(C(=O)OC)[C@@H]21`, the composite z-score in [1] was 0.0501; in [2], -0.152; in assay [3], 0.154; in [4] it was 1.24; in assay [5], 1.65; in assay [6], 0.88. Further, the composite z-score in assay [7] is 1.13; in assay [9], 0.114; in assay [10], -0.15; in [11], -0.397; in [15], 2.81; in assay [17], 0.639. For the same molecule, the composite z-score in assay [18] was -0.327; in assay [19], 0.104; in assay [20] it was 0.561. Moreover, the z-score was -0.438 (inactive) in [8]; 1.28 (inactive) in assay [12]; 1.42 (inactive) in assay [13]; 1.61 (inactive) in assay [14]; -0.581 (inactive) in assay [16].

Regarding `CCCC[C@@H](O)C1=C(COc2ccccc2)C[C@H]2C(=O)N(C)C(=O)[C@H]2[C@H]1CO`, the composite z-score in assay [1] was -0.417; in assay [2], -0.33; in assay [3], -0.128; in assay [4], -0.167; in assay [5] it was -0.23; in assay [6], -0.665. For the same molecule, the composite z-score was -0.609 in assay [7]; -0.346 in assay [9]; -0.261 in assay [10]; 0.129 in assay [11]; -0.988 in assay [15]; -0.247 in assay [17]. The results for the composite z-score in assay [18], in assay [19] and in assay [20] were 0.273, -0.242 and -0.225, respectively. Further, the z-score in assay [8] is -1.64 (inactive); in assay [12], -2.42 (inactive); in assay [13] it was -1.79 (inactive); in assay [14] it was -0.561 (inactive); in [16], 1.31 (inactive).

Take `CC(C)N1C(=O)c2ccccc2[C@@H](C(=O)NC2CC2)[C@@H]1c1ccc(CO)cc1`: the composite z-score was -0.236 in assay [1]; -0.184 in assay [2]; -0.0615 in assay [3]; 0.0389 in assay [4]; -0.425 in assay [5]; 0.933 in [6]. In addition, the composite z-score in assay [7] is 1.3; in [9] it was -0.593; in [10], -0.189; in assay [11], 0.672; in assay [15], 0.968; in assay [17] it was -0.117. Besides, the composite z-score in assay [18] is 0.521; in assay [19], -0.201; in assay [20], -0.156. Further, the z-score in [8] is 0.216 (inactive); in assay [12], -0.904 (inactive); in assay [13], -0.826 (inactive); in assay [14], -0.39 (inactive); in [16] it was 0.141 (inactive).

As to `COc1ccc([Si](C)(C)[C@H]2[C@H](CC(=O)N(CCO)Cc3ccccc3)O[C@@]3(C(=O)N(Cc4cccc(N5CCOC5=O)c4)c4ccccc43)[C@@H]2C)cc1`, the composite z-score in assay [1] is -0.243; in assay [2], 0.635; in assay [3] it was -0.0737; in [4], 0.171; in [5], 0.0078; in assay [6] it was 1.2. Besides, the composite z-score was 0.974 in assay [7]; -0.0174 in assay [9]; 0.176 in [10]; 1.56 in [11]; 1.35 in assay [15]; -0.0724 in assay [17]. The composite z-score in assay [18] is 0.722; in assay [19], 0.403; in assay [20], -0.167. In addition, the z-score in [8] is -0.551 (inactive); in [12], -0.0337 (inactive); in assay [13], -0.166 (inactive); in assay [14], 3.02 (inactive); in assay [16], 1.17 (inactive).

On to `COc1cc(CO)cc(I)c1O[C@H]1C=C(C(=O)NCCO)C[C@@H](NCc2ccc(F)cc2)[C@@H]1O`, for which the composite z-score is -0.519 in assay [1]; 0.254 in [2]; 0.0062 in [3]; 1.34 in assay [4]; 0.366 in assay [5]; 0.406 in assay [6]. The composite z-score in assay [7] was -0.0461; in assay [9], 0.245; in assay [10], -0.0645; in assay [11], 1.07; in assay [15], -0.135; in [17], -0.109. In addition, the composite z-score in assay [18] is 0.938; in assay [19], 0.305; in [20], -0.128. Besides, the z-score in assay [8] is -1.14 (inactive); in assay [12], 1.41 (inactive); in assay [13], -9.13 (active); in assay [14], 0.388 (inactive); in [16] it was 0.944 (inactive).

On to `CN(C)CCCNC(=O)[C@@]1(c2ccc([N+](=O)[O-])cc2)CC(=O)N(CC23CC4CC(CC(C4)C2)C3)[C@@H]1c1ccc(CO)cc1I`, for which the composite z-score was -0.319 in [1]; 0.634 in [2]; -0.0687 in assay [3]; 0.272 in assay [4]; 1.2 in assay [5]; 0.343 in assay [6]. Further, the composite z-score was 1.36 in assay [7]; 1.48 in [9]; 0.0749 in [10]; 1.53 in assay [11]; 2.35 in [15]; -0.182 in [17]. Also, the composite z-score in assay [18] turned out to be 1.75; in assay [19], 1.06; in assay [20], 0.0209. Also, the z-score in [8] is -2.44 (inactive); in assay [12], -25.1 (active); in [13] it was -18.6 (active); in assay [14], -2.21 (inactive); in [16], -6.64 (inactive).

As for `C[C@H]1NC(=O)[C@@]23C(=O)N[C@@H](Cc4ccccc4)C2[C@H](C)[C@@]2(C)O[C@H]2C3/C=C/C/C=C\CNC(=O)[C@H](Cc2ccccc2)NC1=O` (stereo not given in full), the composite z-score in assay [1] was -0.536; in assay [2] it was 0.0198; in assay [3], -0.206; in assay [4], 0.533; in assay [5] it was -0.158; in assay [6], 1.4. Besides, the composite z-score in assay [7] is 1.11; in assay [9] it was -0.107; in assay [10], -0.137; in [11], 0.44; in assay [15], 0.834; in assay [17], -0.213. Also, the figures for the composite z-score in [18], in assay [19] and in assay [20] were 1.22, 0.967 and -0.096, respectively. Besides, the z-score was 1.8 (inactive) in assay [8]; 0.907 (inactive) in assay [12]; -0.236 (inactive) in [13]; 0.952 (inactive) in assay [14]; -0.225 (inactive) in [16].
